This is part of a sample that, as a whole, favours compounds with a hit. Of some 79,000 tested, about 15% had one in any assay. The source made the active and inactive calls. No stated cut-off is given here; in the data, active means growth inhibition above about 70%; inactive means the rest.
Legend:
[1] = NCI Yeast Anticancer Drug Screen. Data for the rad50 strain (AID 155);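 further: 0% = growth of vehicle-only cultures of the same strain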; conditions: S. cerevisiae rad50 strain growth inhibition; at 50.0 µM; stronger effect = higher value
Summary of the method: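 A DNA repair-deficient yeast mutant serves as the test organism; compound-induced growth inhibition is calculated against vehicle-treated cells.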

[2] = NCI Yeast Anticancer Drug Screen. Data for the mec2-1 strain (AID 157); conditions: S. cerevisiae mec2-1 strain, at 50.0 µM, stronger effect = higher value
Summary of the method: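 Each compound was tested on mec2-1 yeast, a strain altered in DNA damage repair or cell cycle control. Growth inhibition is reported relative to vehicle.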

[3] = NCI Yeast Anticancer Drug Screen. Data for the sgs1 mgt1 strain (AID 161);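 further: 0% = growth of cultures given vehicle only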; conditions: S. cerevisiae sgs1 mgt1 strain, at 50.0 µM, stronger effect = higher value
Summary of the method: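 Mutant yeast exposed to compound; growth scored against vehicle-only wells.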

[4] = NCI Yeast Anticancer Drug Screen. Data for the cln2 rad14 strain (AID 165);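 further: 0% = growth equal to vehicle treated cultures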; conditions: S. cerevisiae cln2 rad14 strain, at 50.0 µM, stronger effect = higher value
Summary of the method: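 Test compounds were added to cln2 rad14 yeast cultures; inhibition of growth was then determined by comparison with vehicle treatment.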

[5] = NCI Yeast Anticancer Drug Screen. Data for the bub3 strain (AID 167); conditions: S. cerevisiae bub3 mutant strain, at 50.0 µM, stronger effect = higher value
Summary of the method: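 Inhibition values come from growth of compound-treated mutant yeast normalised to vehicle-treated controls.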

[6] = NCI Yeast Anticancer Drug Screen. Data for the mlh1 rad18 strain (AID 175); conditions: S. cerevisiae mlh1 rad18 strain growth inhibition; at 50.0 µM; stronger effect = higher value
Summary of the method: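 Inhibition values reflect reduced growth of mutant yeast versus vehicle-treated controls following compound exposure; the mutations affect DNA damage repair.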

Measured: growth inhibition

CC(C)(C)c1cc(/C=N/NC(=S)Nc2ccccc2)cc(C(C)(C)C)c1O
inactive: [1] 25.9% | [2] 8.35% | [3] 41% | [4] -26.3% | [5] -7.15% | [6] 41.5%

COc1cccc2c1C(=N)c1c(O)c3c(c(O)c1C2=O)C[C@@](O)(C(=O)CO)C[C@@H]3OC1CC(N)C(O)C(C)O1 (stereo partly specified)
inactive: [1] 55.4% | [2] 23.2% | [3] -8.7% | [4] 22.4% | [5] -16.9% | [6] -13.9%

O=[N+]([O-])c1ccccc1S(=O)(=O)N1CCCc2cc(Cl)ccc21
inactive: [1] -3% | [2] 4.15% | [3] 9.45% | [4] -12% | [5] 20.6% | [6] 13.4%

CCC(CC)COC(=O)c1ccccc1C
inactive: [1] 7.45% | [2] -0.15% | [3] -0.85% | [4] -27.1% | [5] 15.4% | [6] 0.6%

N#CCc1c(Cl)ccc(Cl)c1Cl
inactive: [1] 37% | [2] 45.6% | [3] 44.6% | [4] 3.9% | [5] 58.8% | [6] 39.5%

Cc1n[nH]c(=O)n1-c1cccnc1
inactive: [1] -0.7% | [2] 1.5% | [3] -9% | [4] -12.3% | [5] 3.55% | [6] 3.6%

COc1ncnc2c(NC3OC(CO)C(O)C3O)ncnc12 (stereo unspecified)
inactive: [1] 7.2% | [2] -6.5% | [3] -5.4% | [4] 12.4% | [5] -9.2% | [6] -9.3%

N#Cc1c(-c2ccccc2)c(C#N)c(=O)n(N)c1N
inactive: [1] -6.7% | [2] -0.8% | [3] 7.35% | [4] 2.5% | [5] 23.1% | [6] 16.9%

O=C(O)c1cncc(C(=O)O)c1
inactive: [1] -37% | [2] -12.7% | [3] -14.7% | [4] -7.6% | [5] -47.5% | [6] -24.6%

CSc1ccc(C(=NO)c2ccc(SC)cc2)cc1
inactive: [1] -11.4% | [2] 17.8% | [3] -1.3% | [4] -0.85% | [5] -8.5% | [6] -11.7%

O=c1[nH]cnc2c1ncn2CCc1ccc([N+](=O)[O-])cc1[N+](=O)[O-]
inactive: [1] 3% | [2] -6.15% | [3] 9.4% | [4] -54.9% | [5] -15.1% | [6] -7.95%

CCOc1ccccc1N1C(=O)C(=O)C(c2nc3ccccc3o2)C(=O)C1=O
inactive: [1] -8.75% | [2] 4.3% | [3] -8.4% | [4] -15.9% | [5] 2.55% | [6] -3.2%

COC(=O)c1ccc(SCCC(C)=O)cc1
inactive: [1] -8% | [2] 5.3% | [3] -12.1% | [4] 9.9% | [5] 25.9% | [6] 0.7%

COc1cc(C=NCc2ccccc2)cc(OC)c1O
inactive: [1] -1.05% | [2] 19.2% | [3] 4.7% | [4] -14.6% | [5] 19.8% | [6] 8.9%

C[C@H](CCc1nc(C#N)c(N)o1)[C@H]1CC[C@H]2[C@@H]3CCC4C[C@@H](O)CC[C@]4(C)[C@H]3C[C@@H](O)[C@]12C (stereo partly specified)
active: [1] 87% | [2] 91.6% | [3] 86% | [4] 87.7% | [5] 84%
inactive: [6] 46%

CC(C)=C=CC(C)(C)NS(=O)(=O)NC(C)(C)C=C=C(C)C
inactive: [1] 12.5% | [2] -9.85% | [3] 2.4% | [4] 3.35% | [5] -16.6% | [6] 8.35%

CC(C)(C)c1cc(Br)c(O)c(CN(Cc2cc(C(C)(C)C)cc(Br)c2O)C2CCCCC2)c1
inactive: [1] 16.1% | [2] -24.9% | [3] -34.2% | [4] -14.2% | [5] -35.2% | [6] 1.35%

O=C(NC(=O)C(F)(F)C(F)(F)F)Nc1cc(F)ccc1F
inactive: [1] 5.15% | [2] -2.05% | [3] 1.45% | [4] -38.8% | [5] -6.55% | [6] -29%

CCOC(=O)NC(C)(C)CC(C)(C)C
inactive: [1] -0.6% | [2] -17.6% | [3] -4.7% | [4] 11.9% | [5] -18.6% | [6] 17.4%

CCCCCCc1cc(C(=O)N/N=C/c2ccccc2O)c2ccccc2n1
inactive: [1] -35.2% | [2] -8.1% | [3] 16% | [4] -13.2% | [5] 67.6% | [6] -2.95%

CN1CCCC(NC(c2ccccc2)c2ccccc2)C1 (stereo unspecified)
inactive: [1] 25.4% | [2] 0.45% | [3] 23.9% | [4] -11.8% | [5] 34.5% | [6] 18.9%

O=C(O)/C=C/C(=O)Nc1ncn[nH]1
inactive: [1] -3.55% | [2] -24.7% | [3] -22.9% | [4] 3.2% | [5] -34.9% | [6] -5.4%

O=C1C[C@@H]2CCCC[C@@H]2C12SCCS2
inactive: [1] -10.9% | [2] -18.6% | [3] -6.95% | [4] 13.8% | [5] -9.45% | [6] -5.25%

CC1(C)C2CC3C(CCC4C(=O)OC(=O)C43)C1C2 (stereo unspecified)
inactive: [1] -1.2% | [2] 10.2% | [3] -3.8% | [4] -5.3% | [5] -4.3% | [6] -2.35%

O=C(C[N+]12CN3CN(CN(C3)C1)C2)c1cccc2ccccc12
inactive: [1] 11.2% | [2] -11.6% | [3] 9.35% | [4] -3.2% | [5] -4.7% | [6] 14.6%

CCOC(=O)NN(C(=O)OCC)C(=C(c1ccccc1)N1CCOCC1)N(NC(=O)OCC)C(=O)OCC
inactive: [1] 6.3% | [2] 5.6% | [3] -2.7% | [4] 31.1% | [5] -2.25% | [6] 10.8%

COc1cc(C2CC(C)(N3CCCC3)Oc3cc4c(cc32)OCO4)cc(OC)c1OC (stereo unspecified)
inactive: [1] 1.2% | [2] -1.6% | [3] 9.5% | [4] -47.4% | [5] -11.8% | [6] 5.95%

N#Cc1ccc([N+](=O)[O-])n1CCO
inactive: [1] 9.7% | [2] 8.7% | [3] 35% | [4] -0.05% | [5] 15.6% | [6] 19.3%

NCC(=O)N1CCCCC1
inactive: [1] 7.05% | [2] 9.75% | [3] 4.95% | [4] -8.15% | [5] -2.1% | [6] 7.7%

CC(=O)Oc1cc2c3ccccc3ccc2c2ccccc12
inactive: [1] 13% | [2] -9.5% | [3] 10.1% | [4] -2.9% | [5] 8.85% | [6] 0.05%

Cc1ccc[n+]([O-])c1Cl
inactive: [1] 1.55% | [2] 14.2% | [3] -8.55% | [4] -34.2% | [5] 11.2% | [6] 4.2%

CC1C=C(OC(=O)c2ccccc2)C(=O)C(n2cc(F)c(=O)n(C(=O)c3ccccc3)c2=O)O1 (stereo unspecified)
inactive: [1] 43.2% | [2] 47.3% | [3] 68.7% | [4] 0.1% | [5] -1.25% | [6] 15.6%

CCOC(=O)C1=NN(c2ccccc2)C(=O)/C1=C\N1CC(=O)NC1=S
inactive: [1] -19.4% | [2] -14.2% | [3] -31.5% | [4] -10.2% | [5] 9.85% | [6] -32.1%

CCN1C(=O)Nc2ccc(Cl)cc2C1(O)c1ccccc1 (stereo unspecified)
inactive: [1] 6.25% | [2] 12.6% | [3] 1.55% | [4] 10.8% | [5] -12.8% | [6] -6.35%

O=C(c1ccc2c(c1)OCO2)C(O)c1ccc(Cl)cc1 (stereo unspecified)
inactive: [1] 2.85% | [2] 3.9% | [3] 1.85% | [4] -16.1% | [5] -4.75% | [6] 5%

COC(=O)/C(C#N)=C/NC(=S)Nc1ccccc1
inactive: [1] -48.1% | [2] -0.85% | [3] -44.5% | [4] 11.2% | [5] -26.3% | [6] -33.2%

CC(=O)Nc1ccn(C2OC(COC(C)=O)C(OC(C)=O)C(OC(C)=O)C2OC(C)=O)c(=O)n1 (stereo unspecified)
inactive: [1] 0.3% | [2] -14.3% | [3] 2.45% | [4] -12.1% | [5] -4.3% | [6] 5.55%

COc1ccc(C2N(C(C#N)c3ccccc3OC)CCCN2C(C#N)c2ccccc2OC)c(OC)c1 (stereo unspecified)
inactive: [1] 57.1% | [2] 18.3% | [3] 30.3% | [4] 25.4% | [5] -2.55% | [6] 42%

CCCCOC(=O)c1ccc(OC(=O)Nc2cccc(Cl)c2)cc1
active: [5] 70.7%
inactive: [1] 13.2% | [2] 2.3% | [3] 6.15% | [4] 12.2% | [6] 30.1%

O=C(Nc1ccc([N+](=O)[O-])cc1Cl)c1ccc(C(=O)Nc2ccc([N+](=O)[O-])cc2Cl)cc1
inactive: [1] -6.4% | [2] -1.75% | [3] -1.85% | [4] 31.3% | [5] 1.95% | [6] 0.55%

CCOCCOCCOCOCCOCCOCC
inactive: [1] 17.2% | [2] -25.2% | [3] 8.4% | [4] 7.25% | [5] 25.9% | [6] -4%

From PubChem BioAssay (NCI)
